Screening data as filed in PubChem BioAssay.
The list is not random: actives were taken first. Their share in the collection is about 11%.
BAZ2B inh = qHTS Assay for Inhibitors of BAZ2B | Potency, µM (highest dose often 114 µM), for inactives: top-dose activity change, negative = inhibition, actives largely listed as inhibitors | AID 504333, 2011 | Bromodomain adjacent to zinc finger domain protein 2B (Homo sapiens), Q9UIF8 | actives 4.4% (n = 360,000) | AlphaScreen BAZ2B-H3K14Ac peptide displacement; also: potency is read from the fitted curve at half-maximal effect; % is scaled to controls: 0 for no effect and ±100 for the full control effect; nearly all actives have a fitted effect of over 60% in size
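AlphaScreen displacement of biotin-H3(5-23)K14Ac peptide (50 nM final) from BAZ2B (50 nM final) in PBS pH 7.4, 0.01% Tween-20; complex preformed 30 min RT, then compounds (top 110 uM) 30 min RT, beads 20 min dark.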
PI5P4K alpha inh = qHTS for Inhibitors of phosphatidylinositol 5-phosphate 4-kinase (PI5P4K) | Phosphatidylinositol 5-phosphate 4-kinase type-2 alpha (Homo sapiens), P48426 | PI5P4Kalpha enzyme, ADP-Glo luminescence, 60 min; active compounds read low | max response, % | AID 652105, 2013 | actives 1.2% (n = 330,000); active = max response of -50% or lower; inconclusive = between -30% and -50%; inactive = -30% or higher; also: value at the top dose of about 77 µM; % is scaled to controls: 0 for no effect and ±100 for the full control effect
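ADP-Glo luminescence end-point after a 60 min room-temperature kinase reaction. PI5P4Kalpha and substrate in HEPES pH 7.4 buffer with EGTA, 0.1% CHAPS and 5% DMSO; ATP at 5 microM final.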
JMJD2A Tudor = qHTS Assay for Inhibitors of JMJD2A-Tudor Domain | AlphaScreen JMJD2A-Tudor / H3K4me3 peptide binding | Potency, µM (series often up to 114 µM), for the others: at the highest dose activity change, negative = inhibition, hits mostly inhibitors | actives 4.4% (n = 390,000) | Lysine-specific demethylase 4A (Homo sapiens), O75164; also: potency is read from the fitted curve at half-maximal effect; % is scaled to controls: 0 for no effect and ±100 for the full control effect; nearly all actives have a fitted effect of over 50% in size
L3MBTL1 block = qHTS Assay for the Inhibitors of L3MBTL1; Lethal(3)malignant brain tumor-like protein 1 (Homo sapiens), Q9Y468; AlphaScreen L3MBTL1–H3K9me1 peptide binding; Potency, µM (series often up to 57.1 µM), inactives show at the top dose activity, negative = inhibition, usual class: inhibitors; actives 0.66% (n = 230,000); also: potency is read from the fitted curve at half-maximal effect; % is scaled to controls: 0 for no effect and ±100 for the full control effect; nearly all actives have a fitted effect of over 60% in size
Target sequence (Q9Y468 whole entry, looked up): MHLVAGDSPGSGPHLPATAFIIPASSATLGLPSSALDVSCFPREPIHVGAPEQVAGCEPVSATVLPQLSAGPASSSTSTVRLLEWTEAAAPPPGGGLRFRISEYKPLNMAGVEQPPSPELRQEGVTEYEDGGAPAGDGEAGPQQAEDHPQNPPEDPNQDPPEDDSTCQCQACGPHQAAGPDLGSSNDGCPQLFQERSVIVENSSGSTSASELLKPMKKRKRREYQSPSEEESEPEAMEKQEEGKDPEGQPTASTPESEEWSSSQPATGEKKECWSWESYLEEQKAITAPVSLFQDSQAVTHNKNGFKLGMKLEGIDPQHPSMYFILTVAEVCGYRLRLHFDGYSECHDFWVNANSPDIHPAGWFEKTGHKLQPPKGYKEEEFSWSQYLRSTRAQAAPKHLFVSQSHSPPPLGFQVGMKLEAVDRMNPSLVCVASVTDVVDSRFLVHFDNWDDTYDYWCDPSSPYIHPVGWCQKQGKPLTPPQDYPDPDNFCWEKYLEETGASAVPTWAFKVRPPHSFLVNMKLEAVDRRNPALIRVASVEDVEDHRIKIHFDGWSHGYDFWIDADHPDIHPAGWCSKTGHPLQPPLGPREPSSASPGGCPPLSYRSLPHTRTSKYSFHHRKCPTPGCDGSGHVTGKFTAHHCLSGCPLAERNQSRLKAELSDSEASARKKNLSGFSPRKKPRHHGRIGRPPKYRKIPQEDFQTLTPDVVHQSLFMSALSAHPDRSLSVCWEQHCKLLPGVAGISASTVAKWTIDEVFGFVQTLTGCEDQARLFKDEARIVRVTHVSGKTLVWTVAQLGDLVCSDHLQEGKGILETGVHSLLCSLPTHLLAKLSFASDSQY
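AlphaScreen assay: L3MBTL1 (50 nM final) was preincubated 30 min at room temperature with biotinylated H3(1-15)K9me1 peptide (75 nM final), then 30 min with library compounds; streptavidin donor and nickel chelate acceptor beads (10 ug/mL final) added, 30 min dark.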
HP1b binding inh = HTS for Inhibitors of HP1-beta Chromodomain Interactions with Methylated Histone Tails; Chromobox protein homolog 1 (Homo sapiens), P83916; AlphaScreen HP1-beta / biotin-H3K9me3 peptide binding; Potency, µM (highest dose often 114 µM), for the others: at the highest dose activity change, negative = inhibition, most hits filed as inhibitors; actives 0.56% (n = 390,000); AID 540317, 2011; also: potency is read from the fitted curve at half-maximal effect; nearly all actives have a fitted effect of over 70% in size
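HP1-beta protein (50 nM final) preincubated 30 min at room temperature with biotinylated H3(1-18)K9me3 peptide (50 nM) in PBS pH 7.4, 0.01% Tween-20, then compound added for 30 min. AlphaScreen streptavidin donor/nickel chelate acceptor beads (10 ug/mL final), 30 min dark, luminescence read.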
G9a block = qHTS Assay for Inhibitors of Histone Lysine Methyltransferase G9a; Histone-lysine N-methyltransferase EHMT2 (Homo sapiens), Q96KQ7; G9a H3K9 monomethylation, AlphaScreen, 2 h; Potency, µM (top dose mostly 102 µM), without a hit: at the highest dose activity, negative = inhibition, usual class: inhibitors; actives 8.8% (n = 350,000); AID 504332, 2011; also: potency is read from the fitted curve at half-maximal effect; % is scaled to controls: 0 for no effect and ±100 for the full control effect; nearly all actives have a fitted effect of over 75% in size
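AlphaScreen detection with an anti-monomethyl H3K9 antibody quantified product after a 2 h room-temperature reaction containing 500 nM biotinylated H3K9 peptide, 20 µM SAM and 20 nM enzyme, which had been preincubated 15 min with compound.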
Active calls of the source: *; [ ] = dose if it differs, or a comment. Unless noted, calls follow the shape of the dose curve; as a rule, active = well fitted inhibition curve with a large enough effect; inconclusive = small, poorly fitted or top-dose-only effect; inactive = no such curve, though single readings can be large or run the other way.

What do the screens show for `Cc1ccc(OCc2cc(C(=O)N3CCc4[nH]cnc4C3c3ccccn3)no2)cc1C` (configuration not stated)?
BAZ2B inh: inconclusive; PI5P4K alpha inh: -4.1; JMJD2A Tudor: inconclusive; HP1b binding inh: 8.6%; G9a block: 70.8µM*

What do the screens show for `Cc1ccc(N/N=C/c2ccc3c(c2)OCCO3)cc1Cl`?
BAZ2B inh: 10.7%; PI5P4K alpha inh: 1.8; JMJD2A Tudor: inconclusive; L3MBTL1 block: 23.4%; HP1b binding inh: inconclusive; G9a block: 8.91µM*

Results for N#Cc1ccc(C(=O)NC2=NCCS2)cc1 ?
BAZ2B inh: inconclusive; PI5P4K alpha inh: 0.4; JMJD2A Tudor: -6.4%; HP1b binding inh: 22.7%; G9a block: 39.8µM*

How did O=C(Nc1ccc2nc(SCC(=O)N3CCc4ccccc43)sc2c1)c1ccc(F)cc1 do in these assays?
BAZ2B inh: -17.8%; JMJD2A Tudor: -14.2%; HP1b binding inh: 31.9%; G9a block: -15.7%[59 µM]

Results for Cc1ccc(Sc2ccc(/C=N/O)cc2[N+](=O)[O-])cc1 ?
BAZ2B inh: inconclusive; PI5P4K alpha inh: 14.8; JMJD2A Tudor: 44.7µM*; HP1b binding inh: -45.0%; G9a block: inconclusive

Results for Cc1c(C)c2cc3c(c(C)c2oc1=O)OCN(CCc1ccccc1)C3 ?
BAZ2B inh: -21.0%; JMJD2A Tudor: 0.3%; HP1b binding inh: 58.4%; G9a block: 6.2%[59 µM]

How did Cc1cc2nc(-c3ccc(SCC(=O)N4CCOCC4)nc3)[nH]c2cc1C do in these assays?
BAZ2B inh: -13.3%; JMJD2A Tudor: -19.9%; L3MBTL1 block: 4.5%[11.4 µM]; HP1b binding inh: 28.3%; G9a block: -4.3%[12.7 µM]

Results for CCOC(=O)NC(NC(=S)Nc1ccc(OC)cc1)C(Cl)(Cl)Cl (configuration not stated) ?
BAZ2B inh: -4.1%; PI5P4K alpha inh: -4.2; JMJD2A Tudor: -0.4%; L3MBTL1 block: 2.2%; HP1b binding inh: 13.4%; G9a block: 6.31µM*

How did CCN(CC)S(=O)(=O)c1ccc(C(=O)NC2CC(=O)N(c3ccc(OC)c(OC)c3)C2)cc1 (configuration not stated) do in these assays?
BAZ2B inh: -2.8%; JMJD2A Tudor: -1.3%; HP1b binding inh: 42.6%; G9a block: 0.6%[59 µM]

Results for CCN1CCN(C(=S)Nc2ccc3nc(N4CCN(CC)CC4)cc(C)c3c2)CC1 ?
BAZ2B inh: -3.9%; PI5P4K alpha inh: 3.0; JMJD2A Tudor: -24.8%; L3MBTL1 block: -7.6%; HP1b binding inh: 13.1%; G9a block: 20µM*

How did CCOC(=O)Cn1c(=O)oc2cc(S(=O)(=O)Nc3ccccc3F)ccc21 do in these assays?
BAZ2B inh: 0.3%; JMJD2A Tudor: 4.0%; HP1b binding inh: 39.9%; G9a block: -1.7%[59 µM]

How did COc1ccc(-c2n[nH]c(=S)n2-c2ccc(Br)cc2)cc1OC do in these assays?
BAZ2B inh: -31.9%; PI5P4K alpha inh: 9.2; JMJD2A Tudor: 50.1µM*; L3MBTL1 block: 0.6%; HP1b binding inh: 6.0%; G9a block: 1.58µM*

What do the screens show for `CCOC(=O)c1cc(-c2ccccc2)n(CCC(=O)NC2CCCCC2)c1C`?
BAZ2B inh: -26.4%; JMJD2A Tudor: -1.3%; HP1b binding inh: -8.9%; G9a block: inconclusive

Results for CC(OC(=O)c1cccc(-n2cnnn2)c1)C(=O)Nc1ccccc1F (configuration not stated) ?
BAZ2B inh: 4.4%; PI5P4K alpha inh: -2.1; JMJD2A Tudor: -5.5%; L3MBTL1 block: -5.8%; HP1b binding inh: 17.0%; G9a block: 50.1µM*

Results for S=C(NNc1cccc(Cl)c1)NC1CCCCC1 ?
BAZ2B inh: 35.5µM*; PI5P4K alpha inh: 0.9; JMJD2A Tudor: 8.91µM*; L3MBTL1 block: -18.9%; HP1b binding inh: inconclusive; G9a block: 28.2µM*

How did COc1ccc(C2Nc3ccccc3C(=O)N2NS(=O)(=O)c2ccccc2)c(OC)c1 (configuration not stated) do in these assays?
BAZ2B inh: 12.6%; PI5P4K alpha inh: 5.7; JMJD2A Tudor: -1.4%; HP1b binding inh: 34.3%; G9a block: -0.7%

How did COc1cccc(NC(=O)CSc2nnc(Cc3cccn3C)n2-c2ccc(F)cc2)c1 do in these assays?
BAZ2B inh: 50.1µM*; PI5P4K alpha inh: 5.6; JMJD2A Tudor: inconclusive; L3MBTL1 block: -6.4%; HP1b binding inh: 13.5%; G9a block: inconclusive

What do the screens show for `Cc1ccc(-n2nc(CO)c(C(=O)NCc3ccccn3)n2)cc1`?
BAZ2B inh: -2.3%; JMJD2A Tudor: -10.4%; HP1b binding inh: 38.4%; G9a block: -44.4%[59 µM]

What do the screens show for `N#Cc1ccccc1Cn1c(=O)n(CCCC(=O)NCc2ccc3c(c2)OCO3)c(=O)c2sccc21`?
BAZ2B inh: -9.5%; JMJD2A Tudor: -7.5%; HP1b binding inh: 28.0%; G9a block: -34.4%[59 µM]

How did O=C(Nc1cccc(Cl)c1)c1ccccc1 do in these assays?
BAZ2B inh: 4.6%; PI5P4K alpha inh: 7.6; JMJD2A Tudor: -4.3%; L3MBTL1 block: 7.7%; HP1b binding inh: 45.9%; G9a block: 8.2%[12.7 µM]

How did C/C(=N\Nc1nc2ccccc2[nH]1)c1ccc(C)o1 do in these assays?
BAZ2B inh: 44.7µM*; PI5P4K alpha inh: -8.5; JMJD2A Tudor: inconclusive; L3MBTL1 block: -7.7%; HP1b binding inh: -24.8%; G9a block: 3.5%[59 µM]

Results for COc1ccc(-n2nc3c(N4CCC(C(=O)NCc5cccc(C)c5)CC4)nnc(C)c3c2C)cc1 ?
BAZ2B inh: 0.4%; PI5P4K alpha inh: -1.0; JMJD2A Tudor: -7.8%; HP1b binding inh: 31.2%

What do the screens show for `COC(=O)c1ccc(-n2cc(-c3ccc(OC)cc3)[nH]c2=S)cc1`?
BAZ2B inh: -9.9%; PI5P4K alpha inh: 1.0; JMJD2A Tudor: -16.0%; L3MBTL1 block: 1.2%; HP1b binding inh: 12.9%; G9a block: 1.12µM*

How did COc1cc(/C=N/N2CCN(C3c4ccccc4-c4ccccc43)CC2)ccc1O do in these assays?
BAZ2B inh: 35.5µM*; PI5P4K alpha inh: 33.9; JMJD2A Tudor: 56.2µM*; L3MBTL1 block: -1.3%; HP1b binding inh: 21.3%; G9a block: inconclusive

Results for COC(=O)c1cccc(NC(=O)CSc2nc(O)c(-c3ccccc3)c(=O)[nH]2)c1 ?
BAZ2B inh: inconclusive; PI5P4K alpha inh: -27.2; JMJD2A Tudor: -24.0%; L3MBTL1 block: -26.9%; HP1b binding inh: 22.4%; G9a block: 70.8µM*

What do the screens show for `CCCc1ccc(-c2c(C)sc(N)c2C#N)cc1`?
BAZ2B inh: inconclusive; PI5P4K alpha inh: -2.0; JMJD2A Tudor: -29.0%; HP1b binding inh: inconclusive; G9a block: 39.8µM*

How did Cc1cc(Cl)ccc1NC(=O)c1cc(S(=O)(=O)N2CCOCC2)cn1C do in these assays?
BAZ2B inh: 2.6%; JMJD2A Tudor: -16.0%; HP1b binding inh: 21.4%; G9a block: 9.8%[59 µM]
